PubChem BioAssay (EPA / NIEHS)
Active and inactive are the calls of the source. Rule for the calls: active = hit-call score of the fitted dose curve at least 0.9, where 1 is the maximum; inactive = score below 0.9.

Read-out: Bcl-2 (BID) gene, BID (gene 637)
Experiment: LTEA_HepaRG_BID: Life Technologies and Expression Analysis (LTEA) Assay for Bcl-2 (BID) gene using HepaRG (AID 2283476)
Settings: mRNA level, 48 h; actives raise or lower the signal
Description: LTEA_HepaRG is a cell based, multiplexed-readout assay that uses HepaRG, a human liver cell line, with measurements taken at 48 hours after chemical dosing on a 96-well plate.LTEA_HepaRG_BID is one of 102 assay component(s) measured in the LTEA HepaRG cell culture assay. It is a marker of Cell proliferation, survival, death.Data from the assay component LTEA_HepaRG_BID was analyzed into 1 endpoint. This assay endpoint, LTEA_HepaRG_BID, was analyzed with bidirectional fitting relative to DMSO as the negative control and baseline of activity. Using a type of inducible reporter, measures of mRNA induction for gain or loss-of-signal activity can be used to understand regulation of transcription factor activity. To generalize the intended target to other relatable targets, this assay endpoint is annotated to the cell cycle intended target family, where the subfamily is Cell proliferation, survival, death.
A total of 1060 chemcials from the ToxCast library were tested in eight-point concentration-response experiments. Cell culture and cytotoxicity assays were conducted at Thermo Fisher Scientific's Custom Services facility (Madison, WI). A single lot of human HepaRG cells (Thermo Fisher Scientific, Frederick, MD) was used for the cell culture experiments. 96-well format collagen type I coated plates of human HepaRG cells were prepared using established methods. Briefly, cryopreserved HepaRG cells were thawed, plated at a density of approximately 100,000 cells/well in HepaRG Thaw, Plate, and General Purpose media (HPRG770, Thermo Fisher Scientific), and incubated for 48 hours. 0.5% DMSO was selected as vehicle control to balance the requisite need of DMSO in HepaRG cultures to maintain differentiation (for example, baseline metabolism, proportions of hepatocytes vs. cholangiocytes), while enabling further hepatic receptor pathway activation (for example, PXR and CAR) in response to chemical exposure. 48 hours after plating, the culture medium was replaced with HepaRG Serum-Free Incudtion Media. Cells were exposed to each test chemical in duplicate and maintained in CO2 incubators for another 48 hours. Chemical plates were thawed to room temperature and 200x concentrations of treatment groups were prepared. 8-point conentration-reponse curves were made with the highest exposure at 100 uM, followed by half-log dilutions, all in 0.5% DMSO. Each test plate contained variouse controls, induction positive controls (1mM phenobarbital), cytotoxicity positive controls ([…] aflatoxin B1), vehicle controls (0.5% DMSO), and total lysis controls (0.5% DMSO). Cell morphology images were taken using an Essen IncuCyte FLR automated microscope, with six 96-well plates imaged in about 24 minutes. Images were captured and exported and JPEG files. Spent culture media was transfered to black-well plates for the LDH assay, and remaining media was sorted at -80 C for later use. Cells were treated with RLT buffer and frozen until shipped for gene expression analysis. Total RNA was isolated from the cell suspension in 75 uL of Buffer RLT (Qiagen, Germantown, MD 20874) by Quintiles/Expression Analysis (Durham, NC) using a custom isolation procedure. Total RNA from each plate well was transferred to a preamplification plate. Fluidigm's 96.96 Dynamic ArrayTM (Fluidigm, Amsterdam, the Netherlands) technology was used for gene expression analyses by quantitative reverse transcription polymerase chain reaction (qRT-PCR, performed by Quintiles/Expression Analysis, Durham, NC)89. Standard TaqManTM Assays (Applied Biosystems/ThermoFisher Scientific, Foster City, CA) were used to assess the expression of 93 genes selected based on their selectivity and sensitivity to important hepatic receptors known to be modulated by environmental chemicals; importance in human hepatocyte functionality; and hepatotoxicity. […]

SMILES | AC50 | outcome
CC(C)(C)c1csc(-c2cc3cc(OCc4ccccc4CC(=O)O)ccc3o2)n1 | 75.7 µM (active) | 
Oc1ccccc1 |  | inactive
CCO[Si](CCCNC(N)=O)(OCC)OCC |  | inactive
c1ccc(C[n+]2cccc3ccccc32)cc1 |  | inactive
CO[C@H]1/C=C/O[C@@]2(C)Oc3c(C)c(O)c4c(O)c(c(/C=N/N5CCN(C)CC5)c(O)c4c3C2=O)NC(=O)/C(C)=C\C=C\[C@H](C)[C@H](O)[C@@H](C)[C@@H](O)[C@@H](C)[C@H](OC(C)=O)[C@@H]1C |  | inactive
C[C@]12CC[C@@H]3c4ccc(O)cc4CC[C@H]3[C@@H]1CC[C@H]2O |  | inactive
Cc1cccc2ccccc12 |  | inactive
CN(C[C@@H](CC[N+]12CCC(C3CCCCC3)(CC1)CC2)c1ccc(Cl)c(Cl)c1)C(=O)c1cc(C(F)(F)F)cc(C(F)(F)F)c1 |  | inactive
COCC(C)OCC(C)OCC(C)O (stereo not given) |  | inactive
O=C1CCC(C2CCCCC2)CC1 |  | inactive
OC12N=C(c3ccccc3)SC1Cc1cc(Cl)ccc12 (stereo not given) |  | inactive
CCCCOC(=O)CC(CC(=O)OCCCC)(OC(C)=O)C(=O)OCCCC |  | inactive
O=c1ccc2ccccc2o1 |  | inactive
O=C(O)c1ccccc1C(=O)OCc1ccccc1 |  | inactive
CCCCCCCC[Si](OCC)(OCC)OCC |  | inactive
CC1(C)NC(=O)N(c2ccc([N+](=O)[O-])c(C(F)(F)F)c2)C1=O |  | inactive
CCN(Cc1cccc(S(=O)(=O)O)c1)c1ccc(C(=C2C=CC(=[N+](CC)Cc3cccc(S(=O)(=O)O)c3)C=C2)c2ccccc2S(=O)(=O)[O-])cc1 |  | inactive
CN1C(=O)N(c2ccccc2Br)Cc2cnc(Nc3ccc4c(c3)OCC(CO)O4)nc21 (stereo not given) | 70.7 µM (active) | 
c1ccc2ccccc2c1 |  | inactive
O=C(Nc1ccc(Cl)cc1)Nc1ccc(Cl)c(Cl)c1 |  | inactive

SMILES | AC50 | outcome
CN(C)c1ccc(C(=C2C=CC(=[N+](C)C)C=C2)c2ccc(N(C)C)cc2)cc1 |  | inactive
O=C=NCCCCCCN=C=O |  | inactive
C[C@]12CC[C@@H]3c4ccc(O)cc4CC[C@H]3[C@@H]1CCC2=O |  | inactive
Clc1cc(Cl)c2c(c1)N=C1CCCCCN1C2 |  | inactive
Cc1ccc(C(C)C)cc1 |  | inactive
CCCCCCCCCCCO |  | inactive
COc1ccc2cc(S(=O)(=O)N[C@H](CC(=O)N[C@H](Cc3ccc(CN4[C@H](C)CCC[C@@H]4C)cc3)C(=O)N(C)C(C)C)c3ccc4c(c3)OCO4)ccc2c1 | 21.6 µM (active) | 
O=CCCCC=O |  | inactive
CCN(Cc1cccnc1)C(=O)c1cccc(Cl)c1[C@]1(C)C(=O)N(Cc2ccc(OC)cc2OC)c2ccc(Cl)cc21 |  | inactive
COc1cccc([C@H](O)C2CCN(CCc3ccc(F)cc3)CC2)c1OC |  | inactive
CC/C(=C(/CC)c1ccc(O)cc1)c1ccc(O)cc1 |  | inactive
CC(C)(C)c1cc(/C=C2\SC(N)=NC2=O)cc(C(C)(C)C)c1O | 15.8 µM (active) | 
Cc1cn([C@H]2C[C@H](N=[N+]=[N-])[C@@H](CO)O2)c(=O)[nH]c1=O |  | inactive
O=C(O)c1ccccc1-n1cc(C(=O)O)c(=O)c2cc(Nc3c(F)cc(F)cc3Cl)c(Cl)cc21 | 0.01 µM (active) | 
O=C1c2ccccc2C(=O)N1CCc1noc(-c2ccc(CN3CCCCCC3)s2)n1 |  | inactive
O=C(O)Cn1c(=O)n(Cc2ccc(Br)cc2F)c(=O)c2ccc(Cl)cc21 |  | inactive
O=C1O[C@H]([C@@H](O)CO)C(O)=C1O |  | inactive
CCCCCCCCCCCC[N+](C)(C)C |  | inactive
CCCC(=O)OCCC(C)C |  | inactive
Cc1ncc(CO)c(CO)c1O |  | inactive
